Source: PubChem BioAssay (Tox21)
Records with an inconclusive call do not appear. Active and inactive are the calls of the source. Unless noted, the call rests on the fitted dose curve.

Legend:
[1] = Nuclear factor erythroid 2-related factor 2/antioxidant responsive element (Nrf2/ARE) small molecule agonists: qHTS cell viability counter screen in human keratinocytes (AID 1919968; active means well fitted cell-killing curve with a large enough effect in the repeat runs; further: nearly all actives have a fitted effect of over 55% in size)
Method in brief: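 CellTiter-Fluor fluorescence, read 1 h after reagent, gave viability in the same wells as the ARE-luciferase assay. KeratinoSens cells (1,500/well) had 23 h compound exposure at 37 C/5% CO2 following 5 h plating.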

[2] = Nuclear factor erythroid 2-related factor 2/antioxidant responsive element (Nrf2/ARE) small molecule agonists: luciferase reporter gene qHTS assay in human keratinocytes (AID 1919969); further: nearly all actives have a fitted effect of over 35% in size
[3] = molecular target: Gonadotropin-releasing hormone receptor (Homo sapiens) (UniProt P30968); assay: Human gonadotropin-releasing hormone receptor (GnRHR) small molecule agonists, calcium flux assay in GnRHR-HEK293 cells (AID 1920063); further: nearly all actives have a fitted effect of over 35% in size
Chain of Gonadotropin-releasing hormone receptor (Homo sapiens) (P30968 whole entry, looked up): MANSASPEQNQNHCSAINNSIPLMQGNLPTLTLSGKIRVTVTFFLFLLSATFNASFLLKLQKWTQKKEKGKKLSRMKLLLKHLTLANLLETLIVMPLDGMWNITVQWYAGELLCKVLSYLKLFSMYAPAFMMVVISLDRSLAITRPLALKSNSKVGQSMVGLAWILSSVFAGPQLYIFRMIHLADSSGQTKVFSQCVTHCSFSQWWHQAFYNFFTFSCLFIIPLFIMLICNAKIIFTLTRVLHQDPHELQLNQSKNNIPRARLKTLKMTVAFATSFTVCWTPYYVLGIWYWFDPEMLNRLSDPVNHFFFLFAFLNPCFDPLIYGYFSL
Method in brief: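 Agonist mode: compounds at 15 concentrations, in triplicate, went onto calcium dye-loaded GnRHR-HEK293 cells. Intracellular calcium was then followed as 480/540 nm fluorescence at 1 s intervals over 3 min.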

[4] = G protein-coupled receptor (GPCR) small molecule agonists, calcium flux assay: HEK293 wild type cell line counter screen (AID 1920065)
Method in brief: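 Calcium flux counter screen: compound added in agonist mode at 15 concentrations in triplicate to dye-loaded parental HEK293 cells. Fluorescence (480/540) read kinetically for 3 min; ATP served as positive control.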

[5] = p53 small molecule agonists, cell-based qHTS assay with human liver microsomes: qHTS cell viability counter screen (AID 1963579); further: nearly all actives have a fitted effect of over 45% in size
Method in brief: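 p53RE-bla cells, 4,000/well, dosed 5 hours after plating, with human liver microsomes (0.5 mg/mL final) plus NADPH (0.5 mg/mL final), 16 hours at 37 C. Viability read as CellTiter-Glo luminescence after 30 min at room temperature.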

[6] = p53 small molecule agonists, cell-based qHTS assay with rat liver microsomes: qHTS cell viability counter screen (AID 1963580); further: nearly all actives have a fitted effect of over 45% in size
Method in brief: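 Cytotoxicity counter screen: intracellular ATP read by CellTiter-Glo luminescence in the p53 reporter wells. HCT-116 p53RE-bla cells were treated for 16 h at 37 C alongside rat liver microsomes and NADPH, each 0.5 mg/mL final.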

[7] = p53 small molecule agonists, cell-based qHTS assay: qHTS cell viability counter screen (AID 1963581); further: nearly all actives have a fitted effect of over 45% in size
Method in brief: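 Counter screen read by CellTiter-Glo luminescence (ATP content, 30 min at room temperature), run in the same wells as the beta-lactamase reporter read. HCT-116 p53RE-bla cells saw compounds for 16 h at 37 C.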

[8] = cAMP Responsive Elements (CRE) small molecule agonists, cell-based qHTS assay (AID 1963590)
Method in brief: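 Agonist mode: compound added to CRE-bla HEK 293T cells (2,000/well, 18 h after plating) for 3 h at 37 C/5% CO2. Reporter activity detected via FRET beta-lactamase substrate, 2 h room-temperature loading.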

[9] = cAMP Responsive Elements (CRE) small molecule antagonists, cell-based qHTS assay (AID 1963591; active means well fitted inhibition curve with a large enough effect in the signal ratio in the repeat runs, not every such curve was filed as active; the % refers to the signal ratio)
Method in brief: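 Antagonist mode: compounds are added alongside the adenylyl cyclase activator NKH477 (0.25 uM final) to CRE-bla HEK293T cells for 3 h. LiveBLAzer FRET substrate, 2 h at room temperature, reports bla expression.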

[10] = molecular target: Beta-2 adrenergic receptor (Homo sapiens) (UniProt P07550); assay: Adrenergic beta2 receptor (ADRB2) small molecule antagonists, cell-based qHTS assay (AID 1963592); further: series mostly up to about 92 µM; nearly all actives have a fitted effect of over 50% in size
Chain of Beta-2 adrenergic receptor (Homo sapiens) (P07550 whole entry, looked up): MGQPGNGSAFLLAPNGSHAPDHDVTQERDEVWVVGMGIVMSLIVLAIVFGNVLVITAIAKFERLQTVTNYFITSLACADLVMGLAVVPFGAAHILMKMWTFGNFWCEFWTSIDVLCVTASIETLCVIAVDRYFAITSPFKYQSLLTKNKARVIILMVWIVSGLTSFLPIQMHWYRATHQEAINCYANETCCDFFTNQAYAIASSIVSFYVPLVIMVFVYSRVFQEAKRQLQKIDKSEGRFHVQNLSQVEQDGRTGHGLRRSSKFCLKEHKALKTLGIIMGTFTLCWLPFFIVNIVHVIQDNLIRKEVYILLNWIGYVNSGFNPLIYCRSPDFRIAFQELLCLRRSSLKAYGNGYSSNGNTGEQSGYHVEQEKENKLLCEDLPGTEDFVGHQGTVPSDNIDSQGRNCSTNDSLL
Method in brief: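 Assay format: CHO-ADRB2 cells, 18-20hr seeding at 37C/5% CO2, then compound plus 1nM isoproterenol agonist mix for 0.5hr RT. Homogeneous time-resolved fluorescence cAMP detection after 1hr, expressed as 665/615 nm ratio.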

[11] = molecular target: Beta-2 adrenergic receptor (Homo sapiens) (UniProt P07550); assay: Adrenergic beta2 receptor (ADRB2) small molecule agonists, cell-based qHTS assay (AID 1963593);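 further: CHO cells stably overexpressing human ADRB2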
Method in brief: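 CHO cells stably over-expressing ADRB2 were plated overnight at 37C, then dosed with compounds plus a stimulation mix containing 100uM IBMX and 25uM Ro-20-1724 for 0.5hr at room temperature. cAMP was measured by HTRF competition, 1hr.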

[12] = molecular target: D(2) dopamine receptor (Homo sapiens) (UniProt P14416); assay: Dopamine D2 receptor (DRD2) small molecule agonists, cell-based qHTS assay (AID 1963594); further: nearly all actives have a fitted effect of over 35% in size
Chain of D(2) dopamine receptor (Homo sapiens) (P14416 whole entry, looked up): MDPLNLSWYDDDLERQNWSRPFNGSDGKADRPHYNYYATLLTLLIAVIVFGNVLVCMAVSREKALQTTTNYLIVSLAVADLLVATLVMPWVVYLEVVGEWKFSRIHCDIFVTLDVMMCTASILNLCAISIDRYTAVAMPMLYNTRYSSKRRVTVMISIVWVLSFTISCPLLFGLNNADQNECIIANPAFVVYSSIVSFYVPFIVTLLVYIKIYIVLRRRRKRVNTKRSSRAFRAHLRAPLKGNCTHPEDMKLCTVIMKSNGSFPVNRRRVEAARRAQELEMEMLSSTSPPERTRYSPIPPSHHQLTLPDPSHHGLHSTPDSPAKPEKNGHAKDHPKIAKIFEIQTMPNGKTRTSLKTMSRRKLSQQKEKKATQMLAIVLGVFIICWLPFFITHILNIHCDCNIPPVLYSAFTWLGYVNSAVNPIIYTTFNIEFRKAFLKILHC
Method in brief: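 cAMP accumulation in DRD2-HEK293 cells measured by HTRF after 1 h detection; compounds added 10 min before NKH477 (200nM […]) forskolin-analogue stimulation, 30 min at room temperature, with Ro20-1724 present at 0.1 mM final.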

[13] = molecular target: D(2) dopamine receptor (Homo sapiens) (UniProt P14416); assay: Dopamine D2 receptor (DRD2) small molecule antagonists, cell-based qHTS assay (AID 1963595; active means well fitted inhibition curve with a large enough effect in the signal ratio in the repeat runs, with a control signal flat; the % refers to the signal ratio)
Method in brief: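 Cells were plated and grown for 24 h at 37 °C. Ro20-1724 (0.1 mM final) went in first, then compound for 10 min. NKH477 (200 nM) with quinpirole (12 nM) followed for 30 min at RT, then HTRF detection reagents for 1 h.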

[14] = p53 small molecule agonists, cell-based qHTS assay with human liver microsomes (AID 1963577)
Method in brief: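 p53RE-bla cells, 4,000/well, compound added after 5 h, with human liver microsomes 0.5 mg/mL and NADPH 0.5 mg/mL final; 16 h at 37 C, then LiveBLAzer 2 h RT, fluorescence.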

[15] = p53 small molecule agonists, cell-based qHTS assay (AID 1963582; active means well fitted activation curve with a large enough effect in the signal ratio in the repeat runs, not every such curve was filed as active; the % refers to the signal ratio)
Method in brief: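 Read-out is beta-lactamase FRET fluorescence after 2 h at room temperature with LiveBLAzer B/G substrate. p53 response element-bla cells were treated 16 h at 37 C with compounds in DMSO, added 5 h after seeding.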

[16] = molecular target: 5-hydroxytryptamine receptor 2A (Homo sapiens) (UniProt P28223); assay: 5-hydroxytryptamine receptor 2A (HTR2A) small molecule agonists, cell-based qHTS assay (AID 1963587); further: nearly all actives have a fitted effect of over 30% in size
Chain of 5-hydroxytryptamine receptor 2A (Homo sapiens) (P28223 whole entry, looked up): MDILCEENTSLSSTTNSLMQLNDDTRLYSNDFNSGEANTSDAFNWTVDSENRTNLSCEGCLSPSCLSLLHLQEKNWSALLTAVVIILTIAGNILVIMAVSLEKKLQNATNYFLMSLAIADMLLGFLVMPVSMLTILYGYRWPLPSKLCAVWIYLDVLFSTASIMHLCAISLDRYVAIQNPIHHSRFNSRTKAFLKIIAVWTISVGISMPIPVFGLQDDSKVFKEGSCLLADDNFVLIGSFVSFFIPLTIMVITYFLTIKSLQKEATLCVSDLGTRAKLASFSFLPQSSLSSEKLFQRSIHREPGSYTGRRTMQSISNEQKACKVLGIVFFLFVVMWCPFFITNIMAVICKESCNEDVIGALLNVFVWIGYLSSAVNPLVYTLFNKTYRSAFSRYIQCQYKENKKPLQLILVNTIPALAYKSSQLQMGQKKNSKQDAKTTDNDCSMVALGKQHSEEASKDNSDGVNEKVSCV
Method in brief: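 Kinetic calcium-flux fluorescence (2 min, 1 sec intervals) after compound addition in agonist mode. HTR2A-CHO cells were cultured 18 h, then dye-loaded 1 h at 37 C.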

[17] = molecular target: Muscarinic acetylcholine receptor M1 (Homo sapiens) (UniProt P11229); assay: Cholinergic receptor muscarinic 1 (CHRM1) small molecule antagonists, cell-based qHTS assay (AID 1963588); further: nearly all actives have a fitted effect of over 40% in size
Chain of Muscarinic acetylcholine receptor M1 (Homo sapiens) (P11229 whole entry, looked up): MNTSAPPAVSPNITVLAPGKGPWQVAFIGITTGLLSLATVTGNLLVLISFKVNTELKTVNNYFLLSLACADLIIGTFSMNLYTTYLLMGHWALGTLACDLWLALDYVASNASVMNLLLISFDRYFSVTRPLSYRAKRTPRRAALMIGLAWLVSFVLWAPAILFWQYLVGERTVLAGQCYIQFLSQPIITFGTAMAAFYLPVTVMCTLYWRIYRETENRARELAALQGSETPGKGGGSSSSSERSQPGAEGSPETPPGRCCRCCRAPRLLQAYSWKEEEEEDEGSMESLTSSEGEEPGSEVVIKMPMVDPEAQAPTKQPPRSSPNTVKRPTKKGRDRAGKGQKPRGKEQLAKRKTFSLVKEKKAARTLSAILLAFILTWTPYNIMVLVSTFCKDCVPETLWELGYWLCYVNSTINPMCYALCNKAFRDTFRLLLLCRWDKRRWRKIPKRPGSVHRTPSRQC
Method in brief: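 Compounds were tested at 15 concentrations in three independent runs. Dye-loaded CHRM1-CHO cells were exposed 5 min at room temperature before stimulation by acetylcholine added at 50nM. Intracellular calcium was read kinetically on FDSS for 3 min.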

[18] = molecular target: Muscarinic acetylcholine receptor M1 (Homo sapiens) (UniProt P11229); assay: Cholinergic receptor muscarinic 1 (CHRM1) small molecule agonists, cell-based qHTS assay (AID 1963589); further: nearly all actives have a fitted effect of over 35% in size
Method in brief: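 Agonist-mode calcium-flux screen: compounds at 15 concentrations, three independent runs, were pin-transferred onto dye-loaded human CHRM1-CHO cells. Fluorescence was then recorded kinetically every second over minutes.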

[19] = p53 small molecule agonists, cell-based qHTS assay with rat liver microsomes (AID 1963578)
Method in brief: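 p53RE-bla cells, 4,000/well, pre-incubated 5 h, then given compounds plus rat liver microsomes (0.5 mg/mL final) and NADPH (0.5 mg/mL final). Incubation 16 h at 37 C; beta-lactamase reporter read by LiveBLAzer fluorescence after 2 h at room temperature.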

[20] = molecular target: 5-hydroxytryptamine receptor 2A (Homo sapiens) (UniProt P28223); assay: 5-hydroxytryptamine receptor 2A (HTR2A) small molecule antagonists, cell-based qHTS assay (AID 1963586); further: nearly all actives have a fitted effect of over 45% in size
Method in brief: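 CHO cells stably expressing human HTR2A were plated for 18 h at 37 C, then loaded with calcium dye for 1 h. Compounds were preincubated 5 min at room temperature before DOI (4 nM solution) was added. Kinetic fluorescence was read for 3 min.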

Measured: Potency

CN1CCC[C@H]1c1cccnc1
inactive: [1] | [2] | [3] | [4] | [5] | [6] | [7] | [8] | [9] | [10] | [11] | [12] | [13]

C=C(C)OC(C)=O
inactive: [1] | [2] | [3] | [4] | [14] | [5] | [6] | [7] | [15] | [16] | [17] | [18] | [8] | [9] | [10] | [12] | [13]

OCCOCCOCCOCCO
inactive: [1] | [2] | [4] | [14] | [19] | [5] | [6] | [7] | [15] | [16] | [17] | [18] | [8] | [9] | [11] | [12] | [13]

N=C(N)c1ccc(OCCCCCOc2ccc(C(=N)N)cc2)cc1
inactive: [1] | [2] | [3] | [4] | [5] | [6] | [7] | [8] | [9] | [10] | [11] | [12] | [13]

CC(=O)Nc1c(I)c(NC(C)=O)c(I)c(C(=O)O)c1I
inactive: [1] | [2] | [3] | [5] | [6] | [7] | [8] | [9] | [10] | [12] | [13]

Cc1ccc(C)c(O)c1C
inactive: [1] | [2] | [3] | [14] | [19] | [5] | [6] | [7] | [15] | [20] | [16] | [17] | [18] | [8] | [9] | [10] | [11] | [12] | [13]

C[N+](C)(C)CCCCCC[N+](C)(C)C
inactive: [1] | [2] | [4] | [14] | [19] | [5] | [6] | [7] | [15] | [20] | [16] | [17] | [18] | [8] | [9] | [10] | [11] | [12] | [13]
